Data from PubChem BioAssay.
Calls of active or inactive are those of the source.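 Rule for the calls, unless noted: active = inhibition at or above 50% at 10 µM; inactive = inhibition below 50%.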

Columns and labels:
[1] = inhibitors of TNFa-induced NFkB p65 translocation, primary screen, imaging, HUVEC, MLSMR starter and 10KST1 sets (AID 438;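 active = inhibition above 20% together with a positive visual image hit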;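 note: compound added about 3h40 before a 20 min TNFalpha stimulation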;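 for inhibition: signal is the nuclear over cytoplasmic p65 intensity ratio per well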); conditions: HUVEC TNFa-induced p65 nuclear translocation; cell count: measured here: nuclei count (cytotoxicity indicator), at 2.08 µM; inhibition: at 2 µM, stronger effect = higher value, 0% TNFa-plus-vehicle, 100% no-TNFa wells
[2] = inhibitors of mutant huntingtin aggregation, primary screen, imaging, exon1htt(103Q)mCFP cells, high-content imaging (AID 483;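 active = visual image review flags a hit and inhibition of aggregation exceeds 20%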;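 note: compound exposure lasted 3 days before fixation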;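 for nuclei count: percent of the per-plate median nuclei count of sample wells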); conditions: exon1htt(103Q)mCFP cell line, aggregate imaging, at 2 µM; inhibition of aggregation: stronger effect = higher value; nuclei count: measured here: cell count, toxicity
[3] = inhibitors of E-selectin induction by TNFa, primary screen, imaging, HUVEC, immunofluorescence, MLSMR starter and 10KST1 sets (AID 487;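 active = visually confirmed hit in the image check and inhibition above 20%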;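 for inhibition: signal is fraction of cell area covered by stained E-selectin grains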;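 for nuclei count: 100% = median nuclei count of all wells on the same plate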); conditions: HUVEC TNFalpha-induced E-selectin immunofluorescence imaging, at 2 µM; inhibition: stronger effect = higher value; nuclei count: measured here: cell number, toxicity
[4] = target: Voltage-gated potassium channel subunit beta-2 (Rattus norvegicus) (UniProt P62483); test: KvBeta enzyme negative modulators, primary screen, biochemical, NADPH fluorescence (AID 622;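 active = fluorescence slope higher than the sample average by over 3 SD, cut at about -0.22 in these data, passing the limit was not always enough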;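 note: slope of raw intensity against log time taken from 70 to 1610 s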); conditions: recombinant KvBeta, 4-cyanobenzaldehyde reduction, at 10 µM, stronger effect = higher value
[5] = target: Voltage-gated potassium channel subunit beta-2 (Rattus norvegicus) (UniProt P62483); test: KvBeta positive modulators, primary screen, biochemical, NADPH fluorescence (AID 623;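 active = NADPH fluorescence slope more negative than the mean of all samples by about 3 SD, 99.7% confidence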;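 note: fluorescence intensity change per second fitted from 20 to 320 s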); conditions: Recombinant KvBeta, NADPH fluorescence decrease slope, 10 min; at 10 µM; stronger effect = lower value
[6] = target: Alpha-2C adrenergic receptor (Homo sapiens) (UniProt P18825); test: modulators of alpha2C/GIRK thallium flux, primary screen, cell-based, HEK293 alpha2C/GIRK1/2 (AID 624;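 active = fluorescence slope after compound addition differing from the mean of all screened samples at 99.7% confidence, in either direction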;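 note: slope of fluorescence ratio to pre-addition baseline per second over 15 to 24 s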); conditions: thallium flux BTC fluorescence, at 10 µM, actives lie on both sides
[7] = inhibitors of Sendai virus-induced IRF3 signaling, primary screen, TLR/RLR signaling modifier project, cell-based, Sendai virus stimulus, luciferase, 10K MLSCN set (AID 602276); conditions: HEK293 RL24 IRF3 luciferase reporter, at 10 µM, stronger effect = higher value;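 note: firefly luciferase from ISG56 promoter only with Renilla not read in this screen; 0% = Sendai virus plus DMSO and 100% = medium plus DMSO without virus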
[8] = inhibitors of poly I:C-induced TLR3 signaling, primary screen, cell-based, poly I:C stimulus, luciferase, 10K MLSCN set (AID 602277;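 active = inhibition of the reporter signal at or above 50%; inactive = inhibition below 50%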); conditions: HEK293-TLR3 RL24 IRF3 luciferase reporter, at 10 µM, stronger effect = higher value

Sequence of Voltage-gated potassium channel subunit beta-2 (Rattus norvegicus) (P62483 whole entry, looked up): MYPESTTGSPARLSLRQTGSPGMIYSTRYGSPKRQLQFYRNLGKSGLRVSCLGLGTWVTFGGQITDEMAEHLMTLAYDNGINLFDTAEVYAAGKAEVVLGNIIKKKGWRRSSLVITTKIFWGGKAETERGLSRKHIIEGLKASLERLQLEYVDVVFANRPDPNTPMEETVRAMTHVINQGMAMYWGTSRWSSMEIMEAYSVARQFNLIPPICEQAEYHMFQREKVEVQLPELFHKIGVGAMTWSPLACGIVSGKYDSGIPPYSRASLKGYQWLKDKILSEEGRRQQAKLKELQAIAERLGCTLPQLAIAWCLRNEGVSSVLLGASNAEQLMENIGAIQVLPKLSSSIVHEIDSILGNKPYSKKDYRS
Sequence of Alpha-2C adrenergic receptor (Homo sapiens) (P18825 whole entry, looked up): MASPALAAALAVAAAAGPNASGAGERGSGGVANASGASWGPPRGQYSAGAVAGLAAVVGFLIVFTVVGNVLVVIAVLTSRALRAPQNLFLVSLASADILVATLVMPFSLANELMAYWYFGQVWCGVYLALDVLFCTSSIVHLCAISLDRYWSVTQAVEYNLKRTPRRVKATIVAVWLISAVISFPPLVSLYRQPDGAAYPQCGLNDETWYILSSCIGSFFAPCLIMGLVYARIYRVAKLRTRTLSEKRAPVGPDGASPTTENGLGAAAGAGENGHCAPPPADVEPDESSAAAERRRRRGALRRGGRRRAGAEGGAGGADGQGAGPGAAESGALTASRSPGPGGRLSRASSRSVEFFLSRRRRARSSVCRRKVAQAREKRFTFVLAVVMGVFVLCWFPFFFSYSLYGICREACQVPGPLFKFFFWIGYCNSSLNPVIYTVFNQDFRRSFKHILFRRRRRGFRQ

Row | Structure (SMILES) | cell count [1] | inhibition [1] | inhibition of aggregation [2] | nuclei count [2] | inhibition [3] | nuclei count [3] | fluorescence slope [4] | NADPH fluorescence slope [5] | slope [6] | inhibition [7] | inhibition [8]
1 | COc1ccccc1N1CCN(C(=O)CN(Cc2ccc(Cl)cc2)S(C)(=O)=O)CC1 | 458 | -7.3% (inactive) | -18.6% (inactive) | 112% | -130% (inactive) | 174% | -0.49 (inactive) | 7.6e-06 (inactive) | 0.00623 (inactive) | 17.3% (inactive) | 24.8% (inactive)
2 | COc1ccc2c(c1OC)C(=O)OC2CC(=O)c1ccc(O)cc1 (configuration not stated) | 556 | -1.1% (inactive) | -3.9% (inactive) | 114% | 43.4% (inactive) | 42.6% | -0.447 (inactive) | -4.1e-05 (inactive) | 0.00258 (inactive) | 4.78% (inactive) | 26.9% (inactive)
3 | CCCSc1nnc(-c2ccccc2NC(=O)CC)c(=O)[nH]1 | 632 | -9.3% (inactive) | -17.5% (inactive) | 86.8% | -43.8% (inactive) | 96.6% | -0.412 (inactive) | -4.2e-05 (inactive) | 0.00431 (inactive) | 4.4% (inactive) | -2.41% (inactive)
4 | CC1=C(C(=O)Nc2cccnc2)C(c2ccc(C(C)C)cc2)n2ncnc2N1 (configuration not stated) | 712 | -12.8% (inactive) | -16.2% (inactive) | 118% | -56% (inactive) | 120% | -0.4 (inactive) | 5.8e-05 (inactive) | 0.00428 (inactive) | 1.35% (inactive) | 20% (inactive)
5 | CCOc1ccc(S(=O)(=O)NCC2CCCO2)c2cccnc12 (configuration not stated) | 365 | -1.7% (inactive) | -30.7% (inactive) | 104% | 36.8% (inactive) | 105% | -0.497 (inactive) | 8e-05 (inactive) | 0.00707 (inactive) | 17.5% (inactive) | 21.3% (inactive)
6 | COc1ccc(C(=O)NCCSc2ccccn2)cc1 | 778 | 4.4% (inactive) | 3.3% (inactive) | 101% | 48% (inactive) | 95% | -0.478 (inactive) | -6.9e-05 (inactive) | 0.00549 (inactive) | -6.19% (inactive) | -64.3% (inactive)
7 | CCOC(=O)c1ccc(NS(=O)(=O)c2cccc3nsnc23)cc1 | 387 | -6.2% (inactive) | 18.9% (inactive) | 83.1% | -63.9% (inactive) | 104% | -0.409 (inactive) | 4.3e-05 (inactive) | 0.00792 (inactive) | -5.26% (inactive) | 0.648% (inactive)
8 | O=C(CSc1nnc(-c2ccco2)n1-c1ccccc1)N1CCN(C(=O)c2ccco2)CC1 | 537 | -7.8% (inactive) | 27.8% (active) | 59.4% | 0.8% (inactive) | 116% | -0.474 (inactive) | -1.7e-05 (inactive) | 0.00672 (inactive) | 11.5% (inactive) | 31.2% (inactive)
9 | COc1ccc(NC(=O)c2cc(C)on2)cc1OC | 377 | 3.7% (inactive) | -26.4% (inactive) | 111% | 22.1% (inactive) | 106% | -0.624 (inactive) | -3.2e-06 (inactive) | 0.00386 (inactive) | 6.93% (inactive) | -8.62% (inactive)
10 | COc1cc(C)c(-c2cc(C(=O)O)c(C)o2)cc1C(C)C | 451 | -7.7% (inactive) | -1.5% (inactive) | 95.9% | -99% (inactive) | 130% | -0.416 (inactive) | 6.3e-06 (inactive) | 0.00528 (inactive) | 12.3% (inactive) | 17.2% (inactive)
11 | CC12COC3(C(=O)Nc4ccc(Cl)cn4)CC1CCC32C (configuration not stated) | 773 | -8% (inactive) | 16.9% (inactive) | 85.1% | -32.6% (inactive) | 102% | -0.395 (inactive) | -5.6e-05 (inactive) | 0.00598 (inactive) | -1.35% (inactive) | 10.2% (inactive)
12 | CCN(CCCNC(=O)CCNC(=O)Cn1ccc2ccccc2c1=O)c1ccccc1 | 393 | 4.5% (inactive) | -6.3% (inactive) | 103% | -106% (inactive) | 118% | -0.441 (inactive) | -8.2e-06 (inactive) | 0.00588 (inactive) | -0.268% (inactive) | -15.2% (inactive)
